Usually inhibition stands for the drop in the measured response relative to a control, in per cent.

Out of some 47,000 compounds screened, about 2,500 (5.3%) were called active. This is one part of a sample in which actives are shown more often than they occur. Cut-off read from the data, not from the text of the source: active = inhibition above about 30%; inactive = the rest. *1 amine or outer side, *2 acyl side, *3 side chain or, on linkers, in order; H or OH if unused. Where a SMILES comes first, the peptide text is derived from it. [ ]: non-standard residue; d: D form. ξ: configuration not given here. ξβ3hGly(undecyl) = CCCCCCCCCCCC(CC(=O)[*:2])N[*:1]

91 compounds from PubChem BioAssay AID1645860 (Buhrlage Lab, Dana-Farber Cancer Institute and Novartis …, 2021) can be followed below.

For the test, the target named is Ubiquitin carboxyl-terminal hydrolase 30 (Homo sapiens) (UniProt Q70CQ3). Description: blocks human USP30 ubiquitin-rhodamine cleavage (AID 1645860). The note with it: purified USP30, Ub-rhodamine cleavage fluorescence; at 25 µM; active compounds read high.
Sequence of Ubiquitin carboxyl-terminal hydrolase 30 (Homo sapiens) (Q70CQ3 whole entry, looked up): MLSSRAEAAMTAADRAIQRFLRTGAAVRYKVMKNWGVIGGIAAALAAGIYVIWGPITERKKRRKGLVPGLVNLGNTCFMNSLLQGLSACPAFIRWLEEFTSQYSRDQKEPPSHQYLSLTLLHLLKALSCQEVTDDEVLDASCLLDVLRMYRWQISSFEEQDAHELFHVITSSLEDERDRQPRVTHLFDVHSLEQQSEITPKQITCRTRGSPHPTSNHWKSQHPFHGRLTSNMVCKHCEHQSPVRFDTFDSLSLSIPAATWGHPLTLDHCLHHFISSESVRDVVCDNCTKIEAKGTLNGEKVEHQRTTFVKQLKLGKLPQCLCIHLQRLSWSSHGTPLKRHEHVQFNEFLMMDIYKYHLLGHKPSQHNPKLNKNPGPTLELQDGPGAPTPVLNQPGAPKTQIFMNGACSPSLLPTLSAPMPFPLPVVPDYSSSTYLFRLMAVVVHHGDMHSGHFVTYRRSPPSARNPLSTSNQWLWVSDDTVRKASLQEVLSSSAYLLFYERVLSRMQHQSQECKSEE
With `Cc1ccc(S(=O)(=O)N(CC(=O)NC(C)c2ccccc2)Cc2ccccc2F)cc1` (stereo unspecified), the inhibition is 32.6% (active).

For the compound `O=C(Cn1cnc2ccccc21)N1CCCc2ccccc21`, the inhibition was -7.37% (inactive).

Regarding `COCCN1CC(C(=N)N)C(=O)NC1=O` (stereo unspecified), the inhibition is -45.1% (inactive).

Turning to `O=C(NC1CCCCC1)c1ccc2c(=O)nc3c(-c4ccccc4F)n[nH]n3c2c1`, the inhibition is -42.8% (inactive).

As to `Cc1cc2oc(C(=O)Nc3ccc4c(c3)NC(=O)CO4)c(C)c2cc1Cl`, the inhibition is 19.5% (inactive).

Take `Cc1ccc(NC(=O)CCOc2ccccc2)cc1S(=O)(=O)Nc1ccccc1Cl`: the inhibition was 30.4% (active).

`Nn1c(SCC(=O)Nc2ccccc2F)nnc1-c1n[nH]c2c1CCC2`: the inhibition is -0.125% (inactive).

On to `COc1cc(NC(=O)C2CCCCC2)c(OC)cc1NC(=O)CCC(=O)N1CCCCC1`, for which the inhibition was -281% (inactive).

In the case of `Cc1nnc(NCc2ccc(Cl)cc2)[nH]c1=O`, the inhibition is 26% (inactive).

Regarding `CSc1ncnc2c1sc1nc(-c3ccccc3)c3c(c12)CC(C)(C)OC3`, the inhibition was 9.17% (inactive).

For the compound `Cn1cc(-c2cnc3n2CCC32CCN(S(=O)(=O)c3cccc(F)c3)CC2)cn1`, the inhibition is -1.9% (inactive).

On to `Cc1ccccc1OCC(=O)Nc1c(C)nc2scc(C)n2c1=O`, for which the inhibition was 2.51% (inactive).

Consider `CNc1nc(C2CCCN(C(=O)C3CCCCC3)C2)nc2c1CNCC2` (stereo unspecified), for which the inhibition is -11.2% (inactive).

Take `O=C(Oc1cccc([N+](=O)[O-])c1)C(c1ccccc1)c1ccccc1`: the inhibition is 25% (inactive).

With `COc1ccc(-c2noc(C3(c4ccccc4)CCOCC3)n2)cc1`, the inhibition is 32.8% (active).

With `CNC(=O)c1sc2nccnc2c1C1CCN(C(=O)c2cccc(F)c2)CC1`, the inhibition was 13.3% (inactive).

As to `Cc1ccc(S(=O)(=O)NCc2c(-c3ccccc3)c3cc(C)ccc3[nH]c2=O)cc1`, the inhibition was -9.29% (inactive).

`COc1cccc(NC(=O)Cn2c(C)cc(C)c2-c2nc(C(C)C)no2)c1`: the inhibition is -10.3% (inactive).

With `CCC(=O)N1CCc2cc(S(=O)(=O)NC(Cc3ccccc3)C(=O)Nc3ccccc3OC)ccc21` (stereo unspecified), the inhibition is -0.729% (inactive).

Turning to `O=C(CCC(=O)N(c1ccccc1)c1ccccc1)Nc1ccccc1`, the inhibition is -16.4% (inactive).

As for `COc1ccc(-c2nc(N(Cc3ccccc3)C(=O)CN3CCOCC3)sc2C)cc1`, the inhibition is -14.4% (inactive).

Turning to `Cn1cc(CCNC(=O)Nc2cc(F)ccc2F)c2cccnc21`, the inhibition is -16.4% (inactive).

As to `CN1[C@@H](CCC(=O)N2CCc3ccccc32)CNC(=O)[C@@H]2[C@H]1CCN2Cc1ncc[nH]1`, the inhibition was -9.99% (inactive).

Take `COc1ccc(CNC(=O)c2cccc3cccnc23)cc1`: the inhibition was -9.33% (inactive).

Turning to `CCOc1ccc(S(=O)(=O)N2CCCCC2)cc1NC(=O)c1ccc(C#N)cc1`, the inhibition was 11.5% (inactive).

Consider `O=C(Nc1ccc(C(F)(F)F)cc1)N1CCc2[nH]cnc2C1c1ccncc1` (stereo unspecified), for which the inhibition is 13% (inactive).

Consider `CN1CCN(C(=O)C2=NOC3(CCCNC3)C2)C(c2ccccc2)C1` (stereo unspecified), for which the inhibition was -3.49% (inactive).

As for `COc1ccccc1NC(=O)Nc1ccc(CCc2nc3ccccc3[nH]2)cc1`, the inhibition is -27.4% (inactive).

As to `Cc1cc2c(cc1S(=O)(=O)N1CCC(C(=O)N(C)Cc3ccco3)CC1)OCC(=O)N2`, the inhibition is 26.1% (inactive).

As for `O=C(NCc1ccc2c(c1)OCO2)c1nc(-c2cccnc2)no1`, the inhibition is 2.73% (inactive).

In the case of `O=C(O)CCNC(=O)/C(=C/c1ccc(Cl)cc1)NC(=O)c1ccco1`, the inhibition is -2.38% (inactive).

`O=C(Nc1ccccc1)c1ccc2c(c1)OCCCO2`: the inhibition is 3.42% (inactive).

On to `CC(=O)N1C[C@H]2C3(CCN(C(=O)c4cc(C)on4)CC3)CC[C@@]2(C(=O)N(C)C)C1`, for which the inhibition is 0.149% (inactive).

Regarding `O=C(Cc1ccccc1)N1CCc2[nH]nc(-c3ccc(F)cc3)c2C1`, the inhibition is -4.25% (inactive).

Regarding `O=C(C1CCCCC1)N1CCN(c2ncnc3c2nnn3Cc2ccccc2)CC1`, the inhibition is 43.1% (active).

As to `COc1ccc(C2=NC3(CCN(Cc4cccc(F)c4)CC3)NC2=O)cc1`, the inhibition is -23.4% (inactive).

`Cn1ccc(-c2cc(C(=O)NC3CC3)c3ccccn23)n1`: the inhibition is -423% (inactive).

In the case of `CC(CCc1ccccc1)NCc1c(C(=O)O)n(Cc2ccccc2F)c2ccccc12` (stereo unspecified), the inhibition was 33.3% (active).

Take `COc1ccc(NC(=O)CS(=O)(=O)c2cn(CC(=O)N3CCCC3)c3ccccc23)cc1`: the inhibition is 30.4% (active).

For the compound `COc1cccc(NC(=O)c2nnn(Cc3nc(-c4cccc(C)c4)oc3C)c2N)c1`, the inhibition was -2.05% (inactive).

In the case of `COc1cccc(O[C@@H]2C[C@@H](NC(=O)C3CCOCC3)[C@H](O)[C@H]2O)c1`, the inhibition was 7.84% (inactive).

As for `COc1ccc(NC(=O)CSc2cn(Cc3ccccc3C)c3ccccc23)c(OC)c1`, the inhibition is 8.78% (inactive).

Regarding `COc1ccccc1OCC(=O)Nc1cc(C(F)(F)F)ccc1N1CCCCC1`, the inhibition is -1.33% (inactive).

`Cc1nc(-c2cccc(NC(=O)C3CCN(c4ccccc4)C3=O)c2)no1` (stereo unspecified): the inhibition was 42.5% (active).

As for `CC(C)c1noc(-c2ccc(-n3cnc(C(=O)NC4CC4)c3)nc2)n1`, the inhibition was 1.32% (inactive).

In the case of `O=C(Cc1ccc(F)cc1)Nc1ccccc1Cc1ccccc1`, the inhibition is 27.2% (inactive).

For the compound `CCCCCCCCCCCC1CC(=O)NC(CC(N)=O)C(=O)NC(Cc2ccc(O)cc2)C(=O)NC(CC(N)=O)C(=O)NC(CCC(N)=O)C(=O)N2CCCC2C(=O)NC(CC(N)=O)C(=O)NC(CO)C(=O)N1` (stereo not drawn) (cyclo([ξβ3hGly(undecyl)]NYNQPNS); configuration not given here), the inhibition was -32.4% (inactive).

As to `COc1cc(Cl)ccc1-c1nc(-c2cccc(C(=O)N3CCCC3)c2)no1`, the inhibition was 16.1% (inactive).

As for `CCN1CCN(S(=O)(=O)c2ccc3c(c2)CC(C)N3C(=O)C2CC2)CC1` (stereo unspecified), the inhibition was 2.83% (inactive).

Regarding `Cc1noc(C)c1CSc1ccccc1C(=O)N(C)Cc1ccc2c(c1)OCO2`, the inhibition was 25.1% (inactive).

For `COc1ccc(SCc2nc(N)nc(Nc3ccccc3)n2)cc1`, the inhibition was -33% (inactive).

Take `O=C(Nc1ccc(Oc2ccccc2F)cc1)C1CCN(Cc2cccc(O)c2)CC1`: the inhibition is 23% (inactive).

Take `Cc1cc(=O)oc2c(C)c(OC(C)C(=O)NCc3ccncc3)ccc12` (stereo unspecified): the inhibition is 6.63% (inactive).

Consider `Cc1ccc(CNC(=O)c2ccc(-c3cccnc3)nc2)cc1`, for which the inhibition is 18.3% (inactive).

For the compound `Cn1cc(-c2nc(C(=O)Nc3ccc(F)cc3)cs2)c2cccnc21`, the inhibition was 62.1% (active).

Turning to `CN(c1ccccc1)c1nc(=O)n(CC(=O)Nc2ccc3c(c2)OCCO3)c2ccccc12`, the inhibition is 42.3% (active).

In the case of `CC1CCCN(c2ccc(-c3nc(-c4cccnc4)no3)cc2[N+](=O)[O-])C1` (stereo unspecified), the inhibition is -2.58% (inactive).

As to `CSc1ncccc1C(=O)Nc1ccnn1C(C)c1ccncc1` (stereo unspecified), the inhibition was -23% (inactive).

On to `COc1cccc(C(=O)NCc2ccc(-c3nc4cnccc4o3)cc2)c1`, for which the inhibition is 30.7% (active).

In the case of `COc1ccc(CCNC(=O)CCCn2c(=O)c3ccccc3n(CC(=O)OCc3ccccc3)c2=O)cc1OC`, the inhibition is 64.1% (active).

Regarding `CCN1C(=O)CCc2cc(NC(=O)Cc3ccc(OC)c(Cl)c3)ccc21`, the inhibition is -7.67% (inactive).

Turning to `O=C(Nc1cccc(-c2cccc(F)c2)c1)C1CCN(Cc2cccc3c2OCO3)CC1`, the inhibition is 36.9% (active).

Turning to `COc1ccc(C(=O)NCC(=O)Nc2nc3ccccc3[nH]2)c(C)c1`, the inhibition was 9.21% (inactive).

For the compound `CNc1nc2c(c(=O)n1C)CN(S(=O)(=O)c1ccccc1)CC2`, the inhibition was 11.5% (inactive).

`O=C(Nc1cc(C(F)(F)F)ccc1-n1cnc2ccccc21)c1ccc(S(=O)(=O)N2CCCCC2)cc1`: the inhibition is 32.6% (active).

As to `Cc1ccc(N(C)C(=O)C2CCC(=O)N2S(=O)(=O)c2ccccc2)cc1` (stereo unspecified), the inhibition is 20.6% (inactive).

Regarding `O=c1c2cnc(N3CCCCC3)nc2ccn1Cc1cccnc1`, the inhibition was 1.8% (inactive).

For the compound `CC(=O)CCCSc1ncnc2c1sc1nc(N3CCOCC3)c3c(c12)CC(C)(C)OC3`, the inhibition is 36.7% (active).

As for `COc1ccc(-c2nc3c(c(=O)c4ccccc4n3C)c(=O)n2CCc2ccc(OC)c(OC)c2)cc1`, the inhibition is 7.98% (inactive).

As for `N#Cc1ccc(NC(=O)Nc2cccn(Cc3ccccc3F)c2=O)cc1`, the inhibition is 11.4% (inactive).

Turning to `COc1ccc(-c2ocnc2C(=O)NCc2ccc(OC)c(OC)c2)cc1`, the inhibition is -6.37% (inactive).

Take `CC(C)c1noc(-c2ccc(OCC(=O)Nc3ccccc3Br)cc2)n1`: the inhibition is 30.7% (active).

With `Cc1cccc(-c2cccc(C3CCCN(C(=O)c4cnccn4)C3)n2)c1` (stereo unspecified), the inhibition was -38% (inactive).

As to `Cc1ccc(Cn2cc(-c3noc(-c4ccccn4)n3)nn2)cc1`, the inhibition was 15% (inactive).

As for `Cc1cccc(-c2cnc(C(O)c3ccc4c(c3)OCO4)[nH]2)c1` (stereo unspecified), the inhibition is -30.9% (inactive).

For `COc1cc(C(=O)Nc2ccc(-c3nc4cnccc4o3)cc2)cc(OC)c1OC`, the inhibition is 14.2% (inactive).

Take `Cc1cccc(-c2nnc(-c3cccc(S(=O)(=O)N4CCCC4)c3)o2)c1`: the inhibition is 10.5% (inactive).

As for `COc1ccc(-c2cc(=O)oc3c(C)c(OCc4ccccc4F)ccc23)cc1`, the inhibition was 44% (active).

Turning to `COc1ccc2ncc(S(=O)(=O)c3ccccc3)c(N3CCN(c4cccc(C)c4C)CC3)c2c1`, the inhibition is -1.48% (inactive).

For `CSc1cccc(NC(=O)CCn2c(=O)c3cccn3c3ccccc32)c1`, the inhibition was 32.6% (active).

As for `Cc1ccc(CNC(=O)CCCn2c(=O)c3sccc3n(CC(=O)OCc3ccccc3)c2=O)cc1`, the inhibition was 70.7% (active).

As for `CCC(=O)c1ccc(OCC(=O)Nc2ccc3c(c2)CCC3)cc1`, the inhibition was -0.468% (inactive).

For the compound `Cc1ccc(NC(=O)CCn2cnc3c2c(=O)n(C)c(=O)n3C)cc1`, the inhibition is 1.79% (inactive).

`CC(OC(=O)c1cn(-c2ccccc2)nc1-c1cccnc1)C(=O)Nc1cccc(S(=O)(=O)N(C)C)c1` (stereo unspecified): the inhibition is 55.1% (active).

Regarding `c1ccc(Sc2nc(-c3ccccc3)nc3ccsc23)cc1`, the inhibition was -19% (inactive).

Consider `CSc1cccc(NC(=O)COc2ccc(C(=O)c3ccccc3)cc2)c1`, for which the inhibition was -4.48% (inactive).

For the compound `Cc1nc(N(C)C)cc(N2CCN(C(=O)Nc3ccc4c(c3)OCCO4)CC2)n1`, the inhibition is -13.9% (inactive).

Take `OCc1ccccc1-c1cnc2sc(NCCc3ccccn3)nn12`: the inhibition was 16.3% (inactive).

Take `CCOC(=O)N1CCC(NC(=O)CCc2ccccc2)CC1`: the inhibition was 11.3% (inactive).

Turning to `CCCOc1ccc(C2Nc3ccccc3S(=O)(=O)N2Cc2ccccc2)cc1OCC` (stereo unspecified), the inhibition is 11% (inactive).

For `O=C(CN1C(=O)C2CCCC2=Nc2ccccc21)Nc1ccc(F)cc1F` (stereo unspecified), the inhibition is 32.2% (active).
